# The list is not random: actives were taken first. Their share in the collection is about 12%.
# HP1b chromo inh = HP1-beta chromodomain-methylated histone interaction inhibition; AlphaScreen HP1-beta / biotin-H3K9me3 peptide binding; 390,000 tested, 0.56% active; AID 540317; P83916; Potency, µM (doses to about 114 µM), most hits filed as inhibitors; also: nearly all actives have a fitted effect of over 70% in size
# Target sequence (P83916 whole entry, looked up): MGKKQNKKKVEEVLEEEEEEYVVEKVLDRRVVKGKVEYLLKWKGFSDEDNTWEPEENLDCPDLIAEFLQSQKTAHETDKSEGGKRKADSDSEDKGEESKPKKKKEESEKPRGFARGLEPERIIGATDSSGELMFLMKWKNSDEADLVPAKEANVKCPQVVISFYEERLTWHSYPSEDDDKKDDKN
#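 AlphaScreen: HP1-beta (50 nM) preformed 30 min with biotin-H3(1-18)K9me3 peptide (50 nM) in PBS pH 7.4, 0.01% Tween-20. Compound added for 30 min at RT, then streptavidin donor/nickel chelate acceptor beads (10 ug/mL) for 30 min.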
# JMJD2A Tudor = inhibitors of human JMJD2A Tudor domain; O75164; 390,000 tested, 4.4% active; Potency, µM (titrated, usually from 114 µM), usual class: inhibitors; AlphaScreen JMJD2A-Tudor / H3K4me3 peptide binding; AID 504339; also: nearly all actives have a fitted effect of over 50% in size
# BAZ2B block = blocks human BAZ2B; AlphaScreen BAZ2B-H3K14Ac peptide displacement; 360,000 tested, 4.4% active; Potency, µM (doses to about 114 µM), usual class: inhibitors; Q9UIF8; AID 504333; also: nearly all actives have a fitted effect of over 60% in size
#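 BAZ2B 50 nM plus b-H3(5-23)K14Ac 50 nM, PBS pH 7.4/0.01% Tween-20, 30 min RT; compound added (max 110 uM), 30 min RT; streptavidin donor/Ni-chelate acceptor beads 10 ug/mL final, 20 min dark; AlphaScreen read.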
# G9a inh = G9a (human) methyltransferase inhibition; Q96KQ7; G9a H3K9 monomethylation, AlphaScreen, 2 h; Potency, µM (highest dose often 102 µM), hits mostly inhibitors; 350,000 tested, 8.8% active; also: nearly all actives have a fitted effect of over 75% in size
# Target sequence (Q96KQ7 913-1193 limits assumed): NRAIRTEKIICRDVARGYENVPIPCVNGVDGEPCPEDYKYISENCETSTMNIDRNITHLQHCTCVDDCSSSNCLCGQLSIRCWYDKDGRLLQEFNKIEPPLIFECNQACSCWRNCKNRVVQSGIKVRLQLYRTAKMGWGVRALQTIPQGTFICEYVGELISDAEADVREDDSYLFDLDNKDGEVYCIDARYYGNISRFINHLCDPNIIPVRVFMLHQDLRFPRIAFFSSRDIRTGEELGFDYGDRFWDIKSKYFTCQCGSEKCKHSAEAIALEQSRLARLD
#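 Using a bead-based AlphaScreen, monomethylated H3K9 product from 2 h room-temperature reactions (G9a 20 nM, peptide 500 nM, SAM 20 uM) was detected with 0.5 ug/mL rabbit anti-H3K9me1 antibody.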
# Sfp PPTase inh = Sfp phosphopantetheinyl transferase inhibition | Biochemical Sfp PPTase activity, qHTS | Potency, µM, usual class: inhibitors | 310,000 tested, 3.5% active | AID 1490;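 also: the enzyme is Sfp with the accession as filed and its product quenches rhodamine fluorescence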
#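 With Hepes-Na pH 7.6 buffer containing 10 mM MgCl2, Sfp (15 nM) modified BHQ-2-YbbR (12.5 uM) using rhodamine-CoA (5 uM). Two reads 30 minutes apart at 525/598 nm yielded each well's rate.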
# Numbers stand for hits; n = inactive; u = inconclusive; x = not tested or not shown; [ ] = remark or other dose. Calls follow the shape of the dose curve; as a rule, active = well fitted curve in the direction sought with a large enough effect; inconclusive = small, poorly fitted or top-dose-only effect, or another doubt; inactive = no such curve, though single readings can be large; an effect the other way counts as inactive or inconclusive.
SMILES,HP1b chromo inh,JMJD2A Tudor,BAZ2B block,G9a inh,Sfp PPTase inh
O=C(CC1Sc2ccccc2NC1=O)NNc1cccc(Cl)c1Cl (stereo not drawn),n,n,x,x,x
CCCNC(=O)OC[C@@H]1O[C@H](CCO/N=C(\C)CCN2CCCCc3nc(C)c(C)cc32)C=C[C@@H]1Oc1ccc(OC)cc1,x,x,x,x,n
COC(=O)C1=C(C)N(c2cc(C)cc(C)c2)/C(=C/c2ccco2)C1=O,n,79µM,50µM,u,u
CC1CC=CC2C1C(=O)N(Cc1ccccc1)C2c1ccc(F)c(Br)c1 (stereo not drawn),n,n,x,x,n
O=C(O)c1cc(Nc2cc(Cl)c3nonc3c2[N+](=O)[O-])ccc1O,n,n,u,35µM,45µM
C/C=C/C=C/C(=O)Nc1cccc(C2=NOC3(C2)C[C@H](C(N)=O)N(C(=O)CC(c2ccccc2)c2ccccc2)C3)c1 (stereo partly drawn),x,x,u,n[12.7 µM],39.8µM
CC(=O)Oc1c(/C=C(\C#N)C(N)=O)[nH]c2ccccc12,n,n,n,11.2µM,n
COc1ccc(C(=O)NCc2ccc3c(c2)CCN3C(C)=O)cc1OC,n,n,n,n,x
COc1ccccc1NC(=O)C1=C(C)NC(SCC(=O)c2ccc(C)cc2)=C(C#N)C1c1ccco1 (stereo not drawn),x,x,n,u,45µM
COc1ccc(-c2c(=O)n(OC)c3ccccc3[n+]2[O-])cc1OC,n,n,n,31.6µM,56.2µM
Cc1cccc(Oc2cc(NC(=O)Cn3cnc([N+](=O)[O-])n3)cc([N+](=O)[O-])c2)c1,n,u,u,14µM,n
CCOC(=O)/C=C1\CN(C(C)c2ccccc2)S(=O)(=O)c2ccccc21 (stereo not drawn),n,79µM,n,18µM,n
COCCNC(=O)CCCn1c(=O)[nH]c2ccsc2c1=O,n,n,n,n,x
CCc1ccc(C(O)(CC(C)C)C(CN2CCOCC2)c2ccccc2)cc1 (stereo not drawn),n,n,n,n,n
C#CCOCCOCCOCCNc1nc(N2CCN(C(=O)[C@H](Cc3ccc(O)cc3)n3cc([C@@H](N)C(C)CC)nn3)CC2)nc(N2CCN(C(=O)[C@H](Cc3cc4ccccc4[nH]3)n3cc([C@@H](N)Cc4ccc(O)cc4)nn3)CC2)n1 (stereo partly drawn),x,x,32µM,u,56µM
Cc1ccc(C)c(NC(=S)/C(=C(\[O-])c2ccc(OC(F)F)cc2)[n+]2ccccc2)c1,n,n,u,40µM,u
O=C(C1=C(c2ccccc2)C(=O)c2ccccc2C1=O)c1ccccc1,u,22µM,13µM,35µM,n
COc1ccc(CCC(=O)NNC(=O)c2ccccn2)cc1OC,n,n,n,n,x
COc1cc(C(c2c(C)[nH][nH]c2=O)c2c(C)[nH][nH]c2=O)cc(Cl)c1O,n,n,u,45µM,n
COc1ccc(N2CCC(CNC(=S)Nc3cc(C)ccc3C)C2)cc1 (stereo not drawn),u,40µM,32µM,u,n
CSc1nc2c(c(=O)n1C)SC(C)C2 (stereo not drawn),n,n,n,n,50.1µM
CCc1c(C)nc(N2CCOCC2)[nH]c1=O,n,n,n,n,n
CCOc1ccccc1N1CCN(CC(=O)NC(=O)NCc2ccco2)CC1,n,n,n,n,n
O=C(O)CC1S/C(=N/N=C/c2ccc(-c3ccccc3[N+](=O)[O-])o2)NC1=O (stereo not drawn),n,u,50µM,n[2.33 µM],22µM
O=c1c(-c2ccc(Cl)cc2)c[nH]n1-c1ccccc1,n,n,n,n[2.33 µM],n
SMILES,HP1b chromo inh,JMJD2A Tudor,BAZ2B block,G9a inh,Sfp PPTase inh
Clc1ccc(OCCN2CCCCC2)cc1Cl,n,22µM,u,u,n
O=C(CC(=O)c1ccccc1)Nc1ccccn1,n,n,n,n,n
Cc1cccc(C(=O)NC(=S)NNC(=O)c2cccs2)c1,u,25.1µM,n,7.08µM,n
NCCNCCN,x,x,x,x,3.2µM
Cc1ccc(CSc2nc(=O)c3c(n2C)NC(=O)CC3c2ccc(OC(C)C)cc2)cc1 (stereo not drawn),n,n,n,n,x
O=S(=O)(Nc1ccc(O)c(CN2CCCCC2)c1)c1ccccc1,n,n,n,45µM,n
CCC(=O)Oc1oc(-c2ccccc2)nc1C=Nc1ccc(C)cc1,n,n,n,u,n
COc1ccc(/C=C/C(=O)NC(=S)NNC(=O)Cc2cccs2)cc1OC,n,n,n,3.55µM,n
COc1cc(C(c2c(C)[nH][nH]c2=O)c2c(C)[nH][nH]c2=O)ccc1OS(=O)(=O)c1ccccc1,n,n,n,22µM,n
CCCCSc1ncnc2c1c(-c1ccccc1)cn2-c1cccc(F)c1,n,n,n,n,x
CCCCCC(=O)OC(CN1CCCCCC1)CN1CCCC1=O (stereo not drawn),n,n,n,x,n
CC1=NN(c2ccccc2)C(=O)/C1=C/C=C/c1ccccc1,32µM,8.9µM,7.9µM,5µM,n
COc1ccc(CN(C)Cc2cc(=O)oc3cc(C)c(C(C)C)cc23)cc1OC,n,n,n,89µM,u
CCOc1ccc(NC(=O)CN(C)C(=O)CCN2C(=O)C3CC=CCC3C2=O)cc1OCC (stereo not drawn),n,n,n,n,x
COC(=O)N1CCN(/[N+]([O-])=N/Oc2ccc([N+](=O)[O-])cc2[N+](=O)[O-])CC1,n,n,x,x,n
CCOc1ccc2c(c1)c(=O)c(S(=O)(=O)c1ccccc1)cn2CC(=O)Nc1ccccc1OC,n,n,n,n,x
COC1(c2ccccc2)NC(=S)NN=C1c1ccccc1 (stereo not drawn),n,n,n,u,n
O=C(Nc1ccc(C(=O)OCc2cc(=O)n3ccsc3n2)cc1)c1cccc(F)c1,n,n,n,n[12.7 µM],x
CCc1ccc(NC(=O)N2c3ccccc3Sc3ccccc32)cc1,n,n,n,n,x
CCC(C)S(=O)(=O)c1oc(-c2cccs2)nc1S(=O)(=O)c1ccccc1 (stereo not drawn),n,n,n,18µM,x
Cc1ccc2c(c1)N/C(=C(\C=C(/Cl)[N+](=O)[O-])[N+](=O)[O-])N2,x,x,n,22µM,35µM
COc1cccc(/C=C2\SC(=S)N(CCC(=O)NNC(=O)c3ccccc3OC)C2=O)c1,n,n,n,n,n
CC(C(=O)O)C(=O)O,n,79.4µM,n,10µM,x
CCN1C(=O)/C(=C\N2CCCCCC2)SC1=S,u,u,n,u,n
CN1CCN(c2ccc(NC(=O)c3ccc4c(c3)OCCO4)cc2)CC1,n,n,n,45µM,n
SMILES,HP1b chromo inh,JMJD2A Tudor,BAZ2B block,G9a inh,Sfp PPTase inh
COc1ccc(Cc2nnc(NC(=O)c3c(-c4ccccc4)noc3C)s2)cc1OC,x,x,n,39.8µM,n
O=C(NNC1=NS(=O)(=O)c2ccccc21)c1ccc([N+](=O)[O-])cc1,n,n,n,35µM,n
Cc1cccc(N2C(=O)CC(N3CCN(Cc4ccc(Cl)cc4)CC3)C2=O)c1 (stereo not drawn),n,n,n,40µM,n
C#CCOCCOCCOCCNc1nc(N2CCN(C(=O)C(Cc3ccc(O)cc3)n3cc(C(N)CC(C)C)nn3)CC2)nc(N2CCN(C(=O)C(Cc3cc4ccccc4[nH]3)n3cc(C(N)C(C)CC)nn3)CC2)n1 (stereo not drawn),x,x,50µM,u,n
CN1CCN(C(c2cccc(Br)c2)c2sc3nc(-c4ccco4)nn3c2O)CC1 (stereo not drawn),n,n,n,n,x
CCOc1ccc(CCNC(=O)C2CCN(Cc3nc(-c4ccc(OC)c(OC)c4)oc3C)CC2)cc1OCC,n,n,n,n,x
S=C(Nc1ccc(Nc2ccccc2)cc1)Nc1ccccn1,u,20µM,15.8µM,10µM,n
COc1ccc(NS(=O)(=O)c2cccc(C(=O)N3CCN(Cc4ccc5c(c4)OCO5)CC3)c2)cc1,n,n,n,u,x
Cc1cccc(/N=C/c2c(C)[nH]n(-c3ccccc3)c2=O)n1,n,n[11.4 µM],u,u,n
COc1cc(S(=O)(=O)Nc2ccc(C)cc2)ccc1N=Cc1c(C)c(C#N)c(=O)n(C)c1O,n,n[11.4 µM],n,u,n
CC(C)(C)NC(=O)CSc1ccc(S(=O)(=O)N2CCOCC2)cn1,n,n,n,n[12.7 µM],x
